According to ChEMBL document CHEMBL3988442, “University of Dundee, Small-Polar-MMV Screening Library” (2021):
For some of these results: Entries with a potency or affinity are not part of this list.

Assays:
Parameters in all cases: scale not given: direction of the effect not stated beside the values
[1] = molecular target: Protein translocase subunit SecA (Escherichia coli (strain K12)) (UniProt P10408); assay: Assay to Identify E. coli SecA ATPase Inhibitors; type: functional; settings: 30 µM
Chain of Protein translocase subunit SecA (Escherichia coli (strain K12)) (P10408 whole entry): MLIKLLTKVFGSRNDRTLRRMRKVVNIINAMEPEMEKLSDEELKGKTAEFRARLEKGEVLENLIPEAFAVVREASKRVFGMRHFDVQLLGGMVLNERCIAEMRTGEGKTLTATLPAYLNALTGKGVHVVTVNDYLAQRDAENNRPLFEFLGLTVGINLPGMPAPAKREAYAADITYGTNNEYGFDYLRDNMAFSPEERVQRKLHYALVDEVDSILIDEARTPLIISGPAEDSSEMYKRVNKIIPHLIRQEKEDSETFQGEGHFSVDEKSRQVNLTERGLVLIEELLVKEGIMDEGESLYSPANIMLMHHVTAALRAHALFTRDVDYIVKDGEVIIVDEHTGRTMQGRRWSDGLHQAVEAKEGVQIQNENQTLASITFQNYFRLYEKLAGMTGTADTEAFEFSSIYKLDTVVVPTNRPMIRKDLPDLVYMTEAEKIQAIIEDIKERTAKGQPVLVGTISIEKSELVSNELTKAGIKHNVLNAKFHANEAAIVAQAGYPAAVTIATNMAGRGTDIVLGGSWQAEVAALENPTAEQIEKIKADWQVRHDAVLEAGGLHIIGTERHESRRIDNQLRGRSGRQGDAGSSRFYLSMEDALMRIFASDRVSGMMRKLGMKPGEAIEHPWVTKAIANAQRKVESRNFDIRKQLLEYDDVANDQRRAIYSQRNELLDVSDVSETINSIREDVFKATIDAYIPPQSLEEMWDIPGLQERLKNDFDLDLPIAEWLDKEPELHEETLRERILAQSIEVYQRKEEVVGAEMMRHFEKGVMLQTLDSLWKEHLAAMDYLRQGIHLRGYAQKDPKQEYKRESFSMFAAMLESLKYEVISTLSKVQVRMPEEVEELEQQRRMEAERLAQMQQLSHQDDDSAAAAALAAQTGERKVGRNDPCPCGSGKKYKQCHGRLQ

[2] = molecular target: T1, Ubiquitin-activating enzyme e1, putative (Leishmania donovani (strain BPK282A1)) (UniProt E9BSI1); assay: Leishmania donovani Ubiquitin Activating Enzyme (LdE1); type: functional; settings: 30 µM
T1 sequence (whole entry): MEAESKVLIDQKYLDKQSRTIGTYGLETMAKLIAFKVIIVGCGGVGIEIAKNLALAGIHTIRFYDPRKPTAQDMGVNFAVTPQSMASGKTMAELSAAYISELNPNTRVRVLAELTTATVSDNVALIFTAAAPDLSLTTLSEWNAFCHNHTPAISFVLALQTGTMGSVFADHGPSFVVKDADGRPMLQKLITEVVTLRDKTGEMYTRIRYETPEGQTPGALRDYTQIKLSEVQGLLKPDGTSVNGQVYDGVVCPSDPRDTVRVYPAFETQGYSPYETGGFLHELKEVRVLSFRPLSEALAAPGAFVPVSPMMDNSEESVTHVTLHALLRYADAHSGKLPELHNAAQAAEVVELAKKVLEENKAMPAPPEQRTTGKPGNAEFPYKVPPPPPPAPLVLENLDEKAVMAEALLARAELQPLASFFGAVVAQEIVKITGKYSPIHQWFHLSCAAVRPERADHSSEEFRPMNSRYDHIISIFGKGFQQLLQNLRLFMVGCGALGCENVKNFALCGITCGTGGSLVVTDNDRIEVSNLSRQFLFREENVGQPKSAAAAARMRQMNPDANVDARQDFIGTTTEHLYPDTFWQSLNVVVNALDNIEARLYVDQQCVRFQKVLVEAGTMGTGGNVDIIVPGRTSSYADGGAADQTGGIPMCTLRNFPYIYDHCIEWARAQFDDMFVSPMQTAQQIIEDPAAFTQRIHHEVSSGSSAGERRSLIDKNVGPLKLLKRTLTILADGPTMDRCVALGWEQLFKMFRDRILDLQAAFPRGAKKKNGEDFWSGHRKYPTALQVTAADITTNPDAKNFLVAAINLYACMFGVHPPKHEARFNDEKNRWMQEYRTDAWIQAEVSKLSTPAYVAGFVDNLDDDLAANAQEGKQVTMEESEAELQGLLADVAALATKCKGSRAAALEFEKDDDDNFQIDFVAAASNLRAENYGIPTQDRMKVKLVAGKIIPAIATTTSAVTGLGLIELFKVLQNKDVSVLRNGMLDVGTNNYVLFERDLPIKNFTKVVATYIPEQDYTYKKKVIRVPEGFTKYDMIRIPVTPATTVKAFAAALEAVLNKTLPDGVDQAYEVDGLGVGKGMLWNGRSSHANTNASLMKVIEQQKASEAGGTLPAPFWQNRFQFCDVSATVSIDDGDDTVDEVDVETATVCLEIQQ

[3] = molecular target: AMP-activated protein kinase, AMPK (Homo sapiens) (UniProt P54646+O43741+P54619+Q9UGJ0+Q9Y478+Q13131+Q9UGI9); assay: AMP-dependent Kinase enzyme assay. An in vitro enzyme assay that detects ADP turnover that is directly proportional to AMPK activity. This uses naive AMPK that is activated during the assay with MK-8722; type: functional; settings: 30 µM
[4] = molecular target: Sialic acid-binding Ig-like lectin 9 (Homo sapiens) (UniProt Q9Y336); assay: Hs-Siglec9 ALPHAscreen SOP 20170721; settings: 10 µM
Chain of Sialic acid-binding Ig-like lectin 9 (Homo sapiens) (Q9Y336 whole entry): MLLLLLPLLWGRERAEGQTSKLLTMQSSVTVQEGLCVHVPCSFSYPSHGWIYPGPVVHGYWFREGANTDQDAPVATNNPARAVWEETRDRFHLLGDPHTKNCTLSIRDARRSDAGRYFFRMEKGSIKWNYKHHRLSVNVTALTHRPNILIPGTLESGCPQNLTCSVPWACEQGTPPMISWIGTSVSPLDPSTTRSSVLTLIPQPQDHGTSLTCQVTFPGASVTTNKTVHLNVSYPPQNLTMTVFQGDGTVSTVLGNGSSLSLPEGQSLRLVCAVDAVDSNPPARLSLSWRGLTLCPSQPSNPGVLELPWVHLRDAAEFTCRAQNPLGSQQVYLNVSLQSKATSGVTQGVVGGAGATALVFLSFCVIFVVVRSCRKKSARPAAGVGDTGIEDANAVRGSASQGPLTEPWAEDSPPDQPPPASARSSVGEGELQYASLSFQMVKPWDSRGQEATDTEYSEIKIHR

[5] = tested on: Trypanosoma cruzi; assay: Trypanosoma cruzi phosphomannomutase and mannose-1-phosphate guanylyltransferase assay; type: functional; settings: 10 µM
[6] = molecular target: T2, Arginase-2, mitochondrial (Homo sapiens) (UniProt P78540); assay: in vitro enzyme assay to detect the production of urea directly proportional to the activity of Arginase II; type: functional; settings: 33.3 µM; note: in the data most compounds retested in dose-response had high values
T2 sequence (whole entry): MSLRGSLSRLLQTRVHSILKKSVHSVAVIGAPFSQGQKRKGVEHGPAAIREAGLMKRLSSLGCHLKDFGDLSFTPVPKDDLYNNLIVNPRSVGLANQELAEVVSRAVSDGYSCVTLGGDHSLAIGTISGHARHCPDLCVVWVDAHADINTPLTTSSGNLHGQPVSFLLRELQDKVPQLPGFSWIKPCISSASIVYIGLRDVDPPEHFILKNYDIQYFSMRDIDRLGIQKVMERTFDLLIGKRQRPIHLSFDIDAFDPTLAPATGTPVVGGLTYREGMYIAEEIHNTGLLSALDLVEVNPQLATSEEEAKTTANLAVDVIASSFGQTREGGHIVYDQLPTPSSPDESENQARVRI

[7] = molecular target: T3, Proteasome subunit beta (Trypanosoma cruzi) (UniProt O96673); assay: Trypanosoma cruzi proteasome chymotrypsin-like activity (TcProtChymo) assay.; note: in the data most compounds retested in dose-response had high values; type: functional; settings: 9.37 µM
T3 sequence (whole entry): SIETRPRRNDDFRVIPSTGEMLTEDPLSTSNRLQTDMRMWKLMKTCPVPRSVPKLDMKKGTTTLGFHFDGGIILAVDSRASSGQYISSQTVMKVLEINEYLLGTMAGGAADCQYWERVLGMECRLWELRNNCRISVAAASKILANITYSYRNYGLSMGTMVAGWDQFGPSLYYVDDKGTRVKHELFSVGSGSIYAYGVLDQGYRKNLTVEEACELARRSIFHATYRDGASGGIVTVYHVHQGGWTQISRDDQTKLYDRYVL

[8] = species on record: Homo sapiens; assay: To identify inhibition of the IFN signalling (Jak-Stat) pathway via expression of an eGFP reporter gene under the control of an IFN-stimulated response element (ISRE) containing MxA promoter.; type: functional; settings: 30 µM
[9] = molecular target: T4, Tyrosyl-tRNA synthetase, putative (Trypanosoma cruzi (strain CL Brener)) (UniProt Q4DSP6); assay: Trypanosoma cruzi tyrosyl tRNA synthetase (TcYRS) _High Tyrosine SOP; type: functional; settings: 30 µM; note: in the data most compounds retested in dose-response had high values
T4 sequence (whole entry): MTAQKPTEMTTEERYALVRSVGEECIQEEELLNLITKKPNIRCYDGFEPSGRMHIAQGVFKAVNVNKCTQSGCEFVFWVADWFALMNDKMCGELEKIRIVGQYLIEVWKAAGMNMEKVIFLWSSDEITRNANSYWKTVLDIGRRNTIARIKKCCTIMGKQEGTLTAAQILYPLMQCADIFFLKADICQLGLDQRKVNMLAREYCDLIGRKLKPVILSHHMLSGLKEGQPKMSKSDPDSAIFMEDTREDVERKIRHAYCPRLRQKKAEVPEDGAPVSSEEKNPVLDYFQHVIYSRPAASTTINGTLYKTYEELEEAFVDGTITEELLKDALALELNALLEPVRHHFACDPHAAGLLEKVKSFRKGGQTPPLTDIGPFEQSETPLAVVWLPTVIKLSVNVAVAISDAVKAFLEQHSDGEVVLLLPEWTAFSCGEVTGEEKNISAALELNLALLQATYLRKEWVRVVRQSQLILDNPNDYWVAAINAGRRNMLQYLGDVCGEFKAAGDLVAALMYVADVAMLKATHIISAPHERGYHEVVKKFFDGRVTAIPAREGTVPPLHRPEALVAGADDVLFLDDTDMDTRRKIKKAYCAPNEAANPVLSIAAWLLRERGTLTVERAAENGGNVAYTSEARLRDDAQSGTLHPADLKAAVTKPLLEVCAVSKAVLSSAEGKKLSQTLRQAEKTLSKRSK

[10] = molecular target: T4, Tyrosyl-tRNA synthetase, putative (Trypanosoma cruzi (strain CL Brener)); assay: Trypanosoma cruzi tyrosyl tRNA synthetase (TcYRS) SOP; type: functional; settings: 30 µM
[11] = molecular target: Chromo domain-containing protein 1 (Saccharomyces cerevisiae (strain ATCC 204508 / S288c) (Baker's yeast)) (UniProt P32657); assay: ScCHD-1 Enzyme Inhibition Assay; type: functional; settings: 30 µM; note: in the data most compounds retested in dose-response had high values
Chain of Chromo domain-containing protein 1 (Saccharomyces cerevisiae (strain ATCC 204508 / S288c) (Baker's yeast)) (P32657 whole entry, the tested form may be a part): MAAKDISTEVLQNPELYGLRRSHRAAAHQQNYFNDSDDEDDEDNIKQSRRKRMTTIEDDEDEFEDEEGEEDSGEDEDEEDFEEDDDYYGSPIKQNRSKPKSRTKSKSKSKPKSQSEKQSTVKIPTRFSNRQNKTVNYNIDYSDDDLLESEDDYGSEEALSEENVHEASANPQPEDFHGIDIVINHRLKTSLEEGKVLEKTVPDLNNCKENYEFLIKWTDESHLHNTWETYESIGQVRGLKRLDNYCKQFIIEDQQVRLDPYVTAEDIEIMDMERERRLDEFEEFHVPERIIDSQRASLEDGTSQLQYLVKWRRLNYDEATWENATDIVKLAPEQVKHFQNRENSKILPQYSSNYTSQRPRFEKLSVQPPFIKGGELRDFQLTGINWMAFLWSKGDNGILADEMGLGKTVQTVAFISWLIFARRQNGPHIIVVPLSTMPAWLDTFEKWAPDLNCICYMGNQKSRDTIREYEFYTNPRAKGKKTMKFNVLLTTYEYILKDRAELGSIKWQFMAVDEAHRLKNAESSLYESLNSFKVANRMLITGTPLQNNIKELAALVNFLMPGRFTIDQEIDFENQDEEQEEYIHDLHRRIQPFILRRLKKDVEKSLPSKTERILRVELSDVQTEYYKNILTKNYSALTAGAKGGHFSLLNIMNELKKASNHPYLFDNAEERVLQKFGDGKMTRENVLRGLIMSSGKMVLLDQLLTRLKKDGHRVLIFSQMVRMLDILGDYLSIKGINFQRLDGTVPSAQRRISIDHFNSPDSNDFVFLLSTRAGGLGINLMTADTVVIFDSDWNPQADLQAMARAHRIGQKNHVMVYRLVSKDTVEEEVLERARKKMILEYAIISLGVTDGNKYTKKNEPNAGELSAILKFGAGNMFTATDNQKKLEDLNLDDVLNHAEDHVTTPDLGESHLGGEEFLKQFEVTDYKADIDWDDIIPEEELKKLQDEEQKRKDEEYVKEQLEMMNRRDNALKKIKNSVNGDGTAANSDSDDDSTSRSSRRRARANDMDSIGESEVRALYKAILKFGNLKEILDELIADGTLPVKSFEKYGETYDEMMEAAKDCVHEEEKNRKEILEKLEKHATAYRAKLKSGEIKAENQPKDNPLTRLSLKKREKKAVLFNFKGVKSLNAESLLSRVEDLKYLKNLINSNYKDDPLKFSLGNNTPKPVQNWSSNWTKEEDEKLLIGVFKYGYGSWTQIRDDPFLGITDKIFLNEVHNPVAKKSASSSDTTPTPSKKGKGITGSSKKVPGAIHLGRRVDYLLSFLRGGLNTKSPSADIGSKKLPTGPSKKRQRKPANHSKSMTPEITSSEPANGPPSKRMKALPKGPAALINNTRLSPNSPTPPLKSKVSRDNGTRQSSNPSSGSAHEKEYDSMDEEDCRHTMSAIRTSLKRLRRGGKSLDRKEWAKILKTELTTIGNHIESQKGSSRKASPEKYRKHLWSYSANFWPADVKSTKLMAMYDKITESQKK

SMILES	Percent Effect [1]	Percent Effect [2]	Percent Effect [3]	Percent Effect [4]	Percent Effect [5]	Percent Effect [6]	Percent Effect [7]	Percent Effect [8]	Percent Effect [9]	Percent Effect [10]	Percent Effect [11]
O=C(O)CCc1cccc(C2CCCN2Cc2ccc(F)c(F)c2)n1 (stereo unspecified)	-3.79%	4.05%	1.3%	8.61%	1.78%	1.62%	1.09%	0.308%	6.45%	14.3%	-20.7%
Cn1ccc(CN2CCC(OCCc3ccccc3)CC2)cc1=O	-2.81%	0%	-1.45%	-0.922%	-4.87%	4.98%	-5.41%	29.9%	0.971%	0%	1.89%
Cc1nn(C)c(Cl)c1CNCc1cccnc1N1CCN(C)CC1	-3.92%	13.2%	2.58%	7%	2.24%	-5.92%	17.4%	4.03%	3.19%	18.2%	-6.12%
COCCNC(=O)[C@H]1C[C@@H]2CCN(Cc3ccoc3)C[C@H]2O1	-1.42%	8.11%	5.25%	-7.78%	-8.7%	7.96%	23.2%	2.97%	0%	7.69%	-1.51%
CCc1nnsc1C(=O)N1CCCN(Cc2cnn(C)c2)CC1	-0.656%	-2.6%	-0.0421%	-5.43%	7.74%	-0.21%	-1.05%	-10.1%	0.952%	2.35%	-0.342%
Cc1ncsc1C(=O)N(C)CCc1ccncc1	-2.19%	2.63%	9.05%	3.98%	-0.564%	0%	-1.84%	16.7%	2.45%	4.88%	5.09%
COc1cccc2c1ccn2CC(=O)N[C@@H](CCSC)C(=O)O	1.36%	-1.33%	-55.8%	3.95%	-0.197%	-7.57%	11.5%	-11.4%	4.23%	-30.8%	-0.515%
Cc1nccnc1N1CC[C@@H](NC(=O)c2cnccn2)[C@H](O)C1	-5.54%	13.5%	-3.54%	17.2%	7.53%	2.86%	3.62%	2.71%	2.65%	14.6%	-0.902%
COc1c(CNCc2ccc(CN(C)C)cc2)c(C(C)C)nn1C	2.77%	-5.26%	5.16%	1.34%	-1.5%	3.45%	2.34%	11.8%	-0.49%	4.88%	-1.54%
CC(C)c1cc(NCC(O)c2ccc(F)cc2)n2nccc2n1 (stereo unspecified)	-2.04%	2.7%	10.8%	1.77%	1.35%	-4.29%	3.97%	38.1%	2.65%	7.32%	4.86%
Cn1nc(CNC(=O)c2ccc(Cl)cc2)c2c1CCOC2	-1.53%	2.6%	6.72%	8.57%	0.0986%	-3.23%	1.22%	5.87%	4.23%	6.41%	-3.86%
